# Assay outcomes as filed in PubChem BioAssay.
# A selection: hits, their analogues and other compounds. The true share with any hit is near 7.3%.
# Rab9 promoter act – activates the Rab9 promoter; Huh7 Rab9 promoter-luciferase reporter, luminescence, 24 h; Potency, µM (top dose mostly 9.22 µM), actives largely listed as activators; 320,000 compounds, 2.8% hits; also: nearly all actives have a fitted effect of over 60% in size
#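 Luminescence read-out: Huh7 cells stably expressing Rab9-luciferase, treated 24 h with compound at 37 °C, then lysed with luciferase reagent for 10 min at ambient before reading.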
# SMN2 splice up – increases expression of the SMN2 splice variant. HEK293 SMN2-luciferase splicing reporter, luminescence, 30-36 h. Potency, µM (series often up to 46.1 µM), actives largely listed as activators. 210,000 compounds, 2.8% hits; also: nearly all actives have a fitted effect of over 55% in size
#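 qHTS luciferase splicing reporter: luminescence rises when SMN2 exon 7 is included in transfected HEK293 cells. Compound exposure lasted 30-36 h at 37C, with 4.5 mM final sodium butyrate as control, followed by a ONE-Glo read.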
# ELG1 genotoxic – genotoxicity induction in ELG1-luciferase HEK293T cells; HEK293T ELG1-luciferase reporter, luminescence, 16 h; Potency, µM (top dose mostly 46 µM), hits mostly activators; 330,000 compounds, 1.3% hits; also: nearly all actives have a fitted effect of over 60% in size
#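 16 hr compound incubation (37 °C, 5% CO2) of HEK293T cells carrying luciferase-tagged ELG1; luciferase then measured by ONE-Glo luminescence after 30 min at RT.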
# NPC1 prom act – activates the NPC1 promoter; Huh7 NPC1 promoter luciferase reporter, 24 h; Potency, µM (doses to about 9.22 µM), most hits filed as activators; 320,000 compounds, 2.4% hits; AID 485313; also: nearly all actives have a fitted effect of over 60% in size
#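 Luminescence read-out of NPC1 promoter-driven luciferase in stably transfected Huh7 cells; compounds delivered in DMSO and left 24 h at 37C, 5% CO2, qHTS titration format.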
# FLuc modulator – inhibits or activates purified firefly luciferase, miR-21 counter-screen; P08659; Potency, µM (highest dose often 57.5 µM), usual class: inhibitors; AID 588342; purified FLuc, Km substrates, luminescence inhibition; 360,000 compounds, 6.9% hits; also: nearly all actives have a fitted effect of over 55% in size
# Target sequence (P08659 whole entry, looked up): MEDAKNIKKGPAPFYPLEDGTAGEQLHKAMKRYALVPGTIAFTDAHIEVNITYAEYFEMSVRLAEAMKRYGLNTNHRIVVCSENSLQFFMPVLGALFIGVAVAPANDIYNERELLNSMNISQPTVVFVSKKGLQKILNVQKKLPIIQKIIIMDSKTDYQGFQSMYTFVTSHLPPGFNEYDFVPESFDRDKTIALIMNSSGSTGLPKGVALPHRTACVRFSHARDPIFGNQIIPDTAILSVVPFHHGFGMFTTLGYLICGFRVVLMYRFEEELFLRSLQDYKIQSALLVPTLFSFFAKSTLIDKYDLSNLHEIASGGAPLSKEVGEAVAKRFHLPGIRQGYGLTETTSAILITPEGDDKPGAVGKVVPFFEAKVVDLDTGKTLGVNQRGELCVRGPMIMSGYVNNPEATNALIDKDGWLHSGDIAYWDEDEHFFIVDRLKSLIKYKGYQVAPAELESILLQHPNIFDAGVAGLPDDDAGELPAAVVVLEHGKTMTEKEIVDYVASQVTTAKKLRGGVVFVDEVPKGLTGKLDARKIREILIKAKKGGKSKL
#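 Purified P. pyralis luciferase (10nM final) with 10uM D-luciferin and 10uM ATP (Km levels) in 50mM Tris acetate pH 7.5, 10mM Mg acetate, 0.01% Tween-20, 0.05% BSA; qHTS 6-point titration, ~60 µM downward; luminescence read.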
# KinaseGlo FLuc – counter-screen: inhibitors of Kinase-Glo firefly luciferase; Q27757; Kinase-Glo luciferase, ATP luminescence, 8 min; Potency, µM (highest dose often 38.3 µM), most hits filed as inhibitors; 200,000 compounds, 0.28% hits; AID 1379; also: nearly all actives have a fitted effect of over 60% in size
#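 Compounds were added to a substrate mix at pH 7.2 (50 mM imidazole, 10 uM ATP, within the enzyme's linear range), followed by Kinase-Glo detection reagent; luminescence was measured after 8 minutes at ambient temperature.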
# A number is an active result; i = inactive; ? = inconclusive; nt = not tested or not shown; [ ] = another dose, or the depositor's remark. Calls follow the shape of the dose curve; as a rule, active = well fitted curve in the direction sought with a large enough effect; inconclusive = small, poorly fitted or top-dose-only effect, or another doubt; inactive = no such curve, though single readings can be large; an effect the other way counts as inactive or inconclusive.
SMILES,Rab9 promoter act,SMN2 splice up,ELG1 genotoxic,NPC1 prom act,FLuc modulator,KinaseGlo FLuc
COc1ccc(-c2cc(C(F)(F)F)n3nc(C(=O)N4CCCCC4)cc3n2)cc1,i,i,i,i,?,i
CC(C)c1ccc(N2C(=O)CSC23C(=O)N(C)c2ccccc23)cc1 (stereo not drawn),nt,nt,nt,nt,i,nt
CCS(=O)(=O)N1Cc2ccccc2CC1C(=O)Nc1cccc(C)c1 (stereo not drawn),i,?,i,?,24µM,i
COC(=O)c1ccc(C(=O)N=c2sccn2C)cc1,2.8µM,nt,?,2.8µM,15µM,nt
CCN(c1ccc(Cl)cc1)S(=O)(=O)c1nnc(NC(=O)C2CCCCC2)s1,nt,nt,nt,nt,i,nt
Cc1ccccc1-c1cc2nc(-c3ccc([N+](=O)[O-])cc3)cc(=O)n2[nH]1,i,nt,i,i,?,i
CC(CC(=O)c1cccs1)CC(=O)c1cccs1,2.8µM,?,i,2.8µM,21µM,i
Cn1c2c(c(=O)n(C)c1=O)C(c1cccc(O)c1)CC(=O)N2 (stereo not drawn),nt,i,nt,nt,i,nt
O=C(c1cc(-c2ccccc2)on1)N1CCN(c2ccccc2)CC1,i,nt,i,i,23.9µM,nt
Cc1cc(C(=O)CSc2nc(N)cc(N)n2)c(C)n1-c1cccc(C(F)(F)F)c1,i,i,i,i,i,i
COc1ccccc1C(=O)Nc1nc2cc3c(cc2s1)OCO3,1.58µM,nt,?,1.78µM,0.536µM,nt
Cn1c(-c2ccccc2)cc2onc(-c3ccccc3)c2c1=O,40µM,nt,?,0.079µM,0.17µM,nt
COc1ccccc1N1CCN(/N=C/c2ccc(OC)c(OC)c2OC)CC1,i,i,i,i,i,i
O=C(Nc1ccc2c(c1)nc1n2CCSC1)c1ccccc1,3.5µM,11µM,?,?,11µM,?
CCN1CCc2c(sc(NC(=O)C3COc4ccccc4O3)c2C(N)=O)C1 (stereo not drawn),?,nt,18µM,?,i,nt
C[C@H](NC(=O)CNC(=O)[C@@H](NC(=O)[C@H](Cc1ccccc1)NC(=O)CNC(=O)CNC(=O)[C@@H](N)Cc1ccccc1)[C@@H](C)O)C(=O)N[C@@H](CCCN=C(N)N)C(=O)N[C@@H](CCCCN)C(=O)N[C@@H](CO)C(=O)N[C@@H](C)C(=O)N[C@@H](CCCN=C(N)N)C(=O)N[C@H](CN)CCCCN,nt,i,nt,nt,nt,nt
Nc1c(-c2ccccc2)c(CSc2nc3ccccc3[nH]2)nn1-c1cccc(C(=O)O)c1,i,i,i,i,?,i
Cc1ccc(C2=NNC(c3cccc(F)c3)S2)cc1 (stereo not drawn),0.5µM,1.6µM,i,0.56µM,0.43µM,i
COc1ccc(N2CCN(c3oc(/C=C/c4ccccc4OC)nc3C#N)CC2)cc1,nt,i,nt,nt,i,nt
CC(=O)c1cc(-c2ccc(F)cc2)n(CCC(=O)Nc2nc3c(C)cccc3s2)c1C,nt,nt,nt,nt,i,nt
COc1cc(OC)c(NC(=O)Nc2ccc3c(c2)N(C)C(=O)c2ccccc2S3)cc1Cl,nt,nt,nt,nt,i,nt
CCN(CC)c1ccc(/C=N/NC(=O)c2ccco2)cc1,?,1.58µM,5.8µM,?,1.51µM,i
CCOc1ccc(NC(=O)c2cccnc2Cl)c([N+](=O)[O-])c1,i,i,i,i,i,i
CCc1ccc(NC(=O)NC2CCCCCCC2)cc1,1.1µM,nt,?,0.71µM,3.8µM,nt
O=C(N/N=C/c1ccccc1)c1ccc(OCc2ccccc2)cc1,i,i,?,i,i,i
SMILES,Rab9 promoter act,SMN2 splice up,ELG1 genotoxic,NPC1 prom act,FLuc modulator,KinaseGlo FLuc
Cc1nc2cccnc2n1C1CCN(C(=O)Nc2ccccc2C(F)(F)F)CC1,nt,nt,nt,nt,i,nt
c1ccc2c(C3=NNC(=NC4CCCCC4)SC3)c[nH]c2c1,i,20µM,i,i,?,i
Cc1ccc(O)c(NC(=O)c2noc(C(C)C)c2[N+](=O)[O-])c1,i,i,?,i,19µM,i
COc1ccc(C=Nc2cccnc2N)cc1,i,nt,i,i,10.7µM,nt
CCCCOc1ccc(CSCCN)cc1Cl,i,nt,?,i,12µM,nt
COc1ccccc1N1C(=N)S/C(=C\c2ccc(-c3ccccc3C(=O)O)o2)C1=O,i,i,i,i,?,i
Cc1ccc(C(=O)O/N=C/c2c(N3CCOCC3)n(C)c3ccccc23)cc1,i,i,i,i,6µM,i
CCc1ccccc1NC(=O)c1ccc2c(c1)N(Cc1cccc(Cl)c1)C(=O)c1ccccc1S2(=O)=O,nt,i,nt,nt,i,nt
CC(C)(C)NC(=O)NC(=O)COc1ccc(Br)cc1Br,0.631µM,6.31µM,2.06µM,1.26µM,0.675µM,i
Cc1cc(C)nc(NC(=O)c2ccc(C)c([N+](=O)[O-])c2)n1,i,i,i,i,i,i
CC(=O)Nc1ncc(Cc2cccc(Cl)c2Cl)s1,i,i,i,i,i,i
